Assay results from the supplement of paper PMC11732987, “Enantioselective OTUD7B fragment discovery through chemoproteomics screening and high-throughput optimisation” (Communications Chemistry, 2025).

How the values were obtained:
Assay in all cases: log2 ratio of Biotin-Ahx-Ub-VS probe labelling (fragment/DMSO); higher = less target engagement (more negative = stronger competition), active = hit call of the paper (q ≤ 0.05, log2 ratio ≤ -1)
Conditions in all cases: compound concentration: 200 uM; treatment time: 3 h
USP34 = USP34 (UniProt Q70CQ2)
Method in brief: (§1)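 Labelling with Biotin-Ahx-Ub-VS (0.5 µM final, 1 h) followed a 3 h triplicate treatment of HEK293T lysate (495 µg per sample, Tris/CHAPS/IGEPAL buffer with protease inhibitors) with fragment at 200 µM or vehicle. Labelled DUBs were NeutrAvidin-enriched, digested with LysC and trypsin, and run by diaPASEF LC-MS/MS. The values, average log2 fragment/vehicle ratios by unpaired t-test, come from global-median-normalised Spectronaut label-free quantities. Proteins with ≥2 unique peptides were used.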

USP36 = biological target: T1, USP36 (UniProt Q9P275)
T1 sequence (whole entry): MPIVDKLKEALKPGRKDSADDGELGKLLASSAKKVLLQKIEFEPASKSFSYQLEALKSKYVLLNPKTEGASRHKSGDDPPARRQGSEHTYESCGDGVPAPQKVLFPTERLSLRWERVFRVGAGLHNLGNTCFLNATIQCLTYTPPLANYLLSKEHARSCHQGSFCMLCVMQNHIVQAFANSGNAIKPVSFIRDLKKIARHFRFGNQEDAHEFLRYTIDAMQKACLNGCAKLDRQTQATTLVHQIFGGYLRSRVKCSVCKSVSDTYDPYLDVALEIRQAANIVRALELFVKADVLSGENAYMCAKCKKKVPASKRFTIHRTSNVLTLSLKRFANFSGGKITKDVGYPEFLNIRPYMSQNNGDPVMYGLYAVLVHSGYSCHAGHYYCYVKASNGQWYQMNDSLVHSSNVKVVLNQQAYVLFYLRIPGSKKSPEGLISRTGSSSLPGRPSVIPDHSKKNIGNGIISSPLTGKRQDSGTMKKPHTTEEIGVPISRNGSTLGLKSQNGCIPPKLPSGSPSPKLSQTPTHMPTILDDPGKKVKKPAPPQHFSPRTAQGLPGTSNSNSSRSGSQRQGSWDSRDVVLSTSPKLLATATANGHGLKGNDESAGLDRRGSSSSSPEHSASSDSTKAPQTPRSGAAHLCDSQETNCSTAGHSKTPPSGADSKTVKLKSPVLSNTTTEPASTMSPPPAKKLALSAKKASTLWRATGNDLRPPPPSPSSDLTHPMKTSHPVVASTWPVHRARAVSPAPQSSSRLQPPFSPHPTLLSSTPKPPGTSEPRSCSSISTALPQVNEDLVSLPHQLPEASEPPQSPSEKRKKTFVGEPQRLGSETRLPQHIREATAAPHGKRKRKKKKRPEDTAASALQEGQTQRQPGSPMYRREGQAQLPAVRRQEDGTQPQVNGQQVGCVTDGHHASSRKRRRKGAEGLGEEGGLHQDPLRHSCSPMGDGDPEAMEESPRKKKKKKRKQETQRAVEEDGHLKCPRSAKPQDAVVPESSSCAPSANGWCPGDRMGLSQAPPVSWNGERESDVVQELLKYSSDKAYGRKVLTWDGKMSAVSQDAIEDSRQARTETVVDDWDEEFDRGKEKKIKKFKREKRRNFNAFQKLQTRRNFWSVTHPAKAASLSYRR
Method in brief: as §1

USP38 = biological target: T2, USP38 (UniProt Q8NB14)
T2 sequence (whole entry): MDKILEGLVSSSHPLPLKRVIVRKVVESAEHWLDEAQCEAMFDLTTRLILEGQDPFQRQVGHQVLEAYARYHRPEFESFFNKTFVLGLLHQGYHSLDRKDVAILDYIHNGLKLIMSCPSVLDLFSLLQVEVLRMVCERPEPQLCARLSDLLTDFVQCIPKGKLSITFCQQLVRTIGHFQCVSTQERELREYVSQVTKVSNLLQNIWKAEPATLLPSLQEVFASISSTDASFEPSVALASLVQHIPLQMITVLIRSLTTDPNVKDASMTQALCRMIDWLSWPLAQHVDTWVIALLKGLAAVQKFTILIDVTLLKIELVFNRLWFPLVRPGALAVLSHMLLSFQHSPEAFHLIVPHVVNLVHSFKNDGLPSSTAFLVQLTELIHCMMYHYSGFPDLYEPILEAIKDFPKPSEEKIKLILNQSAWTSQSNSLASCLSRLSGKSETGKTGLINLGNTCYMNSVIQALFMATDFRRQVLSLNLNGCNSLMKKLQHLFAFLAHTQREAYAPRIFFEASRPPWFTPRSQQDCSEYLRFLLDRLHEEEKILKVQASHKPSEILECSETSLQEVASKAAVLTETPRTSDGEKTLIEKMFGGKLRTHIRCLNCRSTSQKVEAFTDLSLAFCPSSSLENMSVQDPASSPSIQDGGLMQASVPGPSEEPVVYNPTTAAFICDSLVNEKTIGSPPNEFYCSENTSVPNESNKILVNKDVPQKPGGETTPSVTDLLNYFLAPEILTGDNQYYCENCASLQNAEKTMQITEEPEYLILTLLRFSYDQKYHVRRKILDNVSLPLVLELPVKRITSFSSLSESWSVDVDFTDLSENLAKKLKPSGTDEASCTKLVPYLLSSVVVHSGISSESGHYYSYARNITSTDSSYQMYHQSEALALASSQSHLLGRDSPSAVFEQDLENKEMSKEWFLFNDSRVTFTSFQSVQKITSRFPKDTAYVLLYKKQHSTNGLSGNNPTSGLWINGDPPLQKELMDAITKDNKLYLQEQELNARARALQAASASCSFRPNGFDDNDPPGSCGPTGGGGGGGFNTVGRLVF
Method in brief: as §1

USP39 = biological target: T3, USP39 (UniProt Q53GS9)
T3 sequence (whole entry): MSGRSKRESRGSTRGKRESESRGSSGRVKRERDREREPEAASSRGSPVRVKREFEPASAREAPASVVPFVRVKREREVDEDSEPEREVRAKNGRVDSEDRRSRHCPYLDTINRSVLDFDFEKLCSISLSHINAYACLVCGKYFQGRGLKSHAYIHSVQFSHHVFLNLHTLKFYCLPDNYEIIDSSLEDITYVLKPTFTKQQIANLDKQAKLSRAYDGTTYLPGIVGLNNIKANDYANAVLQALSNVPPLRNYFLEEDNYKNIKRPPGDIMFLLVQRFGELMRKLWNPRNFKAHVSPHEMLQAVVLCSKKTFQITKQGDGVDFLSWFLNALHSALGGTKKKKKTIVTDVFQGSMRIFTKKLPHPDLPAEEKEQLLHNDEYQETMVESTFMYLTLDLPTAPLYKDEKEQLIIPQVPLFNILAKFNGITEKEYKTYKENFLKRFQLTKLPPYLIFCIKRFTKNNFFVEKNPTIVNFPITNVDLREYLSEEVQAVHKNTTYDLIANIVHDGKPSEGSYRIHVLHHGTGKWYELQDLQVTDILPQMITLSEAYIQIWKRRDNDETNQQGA
Method in brief: as §1

USP4 = biological target: T4, USP4 (UniProt Q13107)
T4 sequence (whole entry): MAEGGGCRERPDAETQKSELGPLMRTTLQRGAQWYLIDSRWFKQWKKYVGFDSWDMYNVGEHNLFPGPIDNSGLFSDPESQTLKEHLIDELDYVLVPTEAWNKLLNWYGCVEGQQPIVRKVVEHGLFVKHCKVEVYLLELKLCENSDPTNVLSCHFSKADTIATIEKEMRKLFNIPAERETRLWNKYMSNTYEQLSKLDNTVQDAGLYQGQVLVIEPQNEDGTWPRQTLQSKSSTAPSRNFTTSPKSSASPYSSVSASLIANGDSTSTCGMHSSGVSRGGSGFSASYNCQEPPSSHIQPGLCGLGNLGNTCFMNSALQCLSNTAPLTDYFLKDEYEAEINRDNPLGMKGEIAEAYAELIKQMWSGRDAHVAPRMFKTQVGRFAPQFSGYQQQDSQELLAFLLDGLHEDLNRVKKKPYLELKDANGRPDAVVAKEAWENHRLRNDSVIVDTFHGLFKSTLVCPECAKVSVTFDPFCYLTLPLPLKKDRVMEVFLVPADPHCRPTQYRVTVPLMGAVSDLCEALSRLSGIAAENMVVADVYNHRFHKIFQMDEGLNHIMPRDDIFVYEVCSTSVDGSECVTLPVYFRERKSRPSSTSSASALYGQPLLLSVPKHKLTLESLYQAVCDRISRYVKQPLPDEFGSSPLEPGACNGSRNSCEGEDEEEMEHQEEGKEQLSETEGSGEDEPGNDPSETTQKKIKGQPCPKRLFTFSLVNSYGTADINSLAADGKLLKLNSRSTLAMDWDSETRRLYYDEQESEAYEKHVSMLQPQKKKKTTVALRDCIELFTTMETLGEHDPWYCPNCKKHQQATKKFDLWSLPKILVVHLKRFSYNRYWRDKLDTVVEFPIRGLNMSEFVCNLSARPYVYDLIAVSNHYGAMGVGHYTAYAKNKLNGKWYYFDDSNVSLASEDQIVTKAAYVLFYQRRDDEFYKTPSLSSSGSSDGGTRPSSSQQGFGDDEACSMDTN
Method in brief: as §1

Measured: log2 ratio of Biotin-Ahx-Ub-VS probe labelling

Sequence of USP34 (Q70CQ2 whole entry, the tested form may be a part): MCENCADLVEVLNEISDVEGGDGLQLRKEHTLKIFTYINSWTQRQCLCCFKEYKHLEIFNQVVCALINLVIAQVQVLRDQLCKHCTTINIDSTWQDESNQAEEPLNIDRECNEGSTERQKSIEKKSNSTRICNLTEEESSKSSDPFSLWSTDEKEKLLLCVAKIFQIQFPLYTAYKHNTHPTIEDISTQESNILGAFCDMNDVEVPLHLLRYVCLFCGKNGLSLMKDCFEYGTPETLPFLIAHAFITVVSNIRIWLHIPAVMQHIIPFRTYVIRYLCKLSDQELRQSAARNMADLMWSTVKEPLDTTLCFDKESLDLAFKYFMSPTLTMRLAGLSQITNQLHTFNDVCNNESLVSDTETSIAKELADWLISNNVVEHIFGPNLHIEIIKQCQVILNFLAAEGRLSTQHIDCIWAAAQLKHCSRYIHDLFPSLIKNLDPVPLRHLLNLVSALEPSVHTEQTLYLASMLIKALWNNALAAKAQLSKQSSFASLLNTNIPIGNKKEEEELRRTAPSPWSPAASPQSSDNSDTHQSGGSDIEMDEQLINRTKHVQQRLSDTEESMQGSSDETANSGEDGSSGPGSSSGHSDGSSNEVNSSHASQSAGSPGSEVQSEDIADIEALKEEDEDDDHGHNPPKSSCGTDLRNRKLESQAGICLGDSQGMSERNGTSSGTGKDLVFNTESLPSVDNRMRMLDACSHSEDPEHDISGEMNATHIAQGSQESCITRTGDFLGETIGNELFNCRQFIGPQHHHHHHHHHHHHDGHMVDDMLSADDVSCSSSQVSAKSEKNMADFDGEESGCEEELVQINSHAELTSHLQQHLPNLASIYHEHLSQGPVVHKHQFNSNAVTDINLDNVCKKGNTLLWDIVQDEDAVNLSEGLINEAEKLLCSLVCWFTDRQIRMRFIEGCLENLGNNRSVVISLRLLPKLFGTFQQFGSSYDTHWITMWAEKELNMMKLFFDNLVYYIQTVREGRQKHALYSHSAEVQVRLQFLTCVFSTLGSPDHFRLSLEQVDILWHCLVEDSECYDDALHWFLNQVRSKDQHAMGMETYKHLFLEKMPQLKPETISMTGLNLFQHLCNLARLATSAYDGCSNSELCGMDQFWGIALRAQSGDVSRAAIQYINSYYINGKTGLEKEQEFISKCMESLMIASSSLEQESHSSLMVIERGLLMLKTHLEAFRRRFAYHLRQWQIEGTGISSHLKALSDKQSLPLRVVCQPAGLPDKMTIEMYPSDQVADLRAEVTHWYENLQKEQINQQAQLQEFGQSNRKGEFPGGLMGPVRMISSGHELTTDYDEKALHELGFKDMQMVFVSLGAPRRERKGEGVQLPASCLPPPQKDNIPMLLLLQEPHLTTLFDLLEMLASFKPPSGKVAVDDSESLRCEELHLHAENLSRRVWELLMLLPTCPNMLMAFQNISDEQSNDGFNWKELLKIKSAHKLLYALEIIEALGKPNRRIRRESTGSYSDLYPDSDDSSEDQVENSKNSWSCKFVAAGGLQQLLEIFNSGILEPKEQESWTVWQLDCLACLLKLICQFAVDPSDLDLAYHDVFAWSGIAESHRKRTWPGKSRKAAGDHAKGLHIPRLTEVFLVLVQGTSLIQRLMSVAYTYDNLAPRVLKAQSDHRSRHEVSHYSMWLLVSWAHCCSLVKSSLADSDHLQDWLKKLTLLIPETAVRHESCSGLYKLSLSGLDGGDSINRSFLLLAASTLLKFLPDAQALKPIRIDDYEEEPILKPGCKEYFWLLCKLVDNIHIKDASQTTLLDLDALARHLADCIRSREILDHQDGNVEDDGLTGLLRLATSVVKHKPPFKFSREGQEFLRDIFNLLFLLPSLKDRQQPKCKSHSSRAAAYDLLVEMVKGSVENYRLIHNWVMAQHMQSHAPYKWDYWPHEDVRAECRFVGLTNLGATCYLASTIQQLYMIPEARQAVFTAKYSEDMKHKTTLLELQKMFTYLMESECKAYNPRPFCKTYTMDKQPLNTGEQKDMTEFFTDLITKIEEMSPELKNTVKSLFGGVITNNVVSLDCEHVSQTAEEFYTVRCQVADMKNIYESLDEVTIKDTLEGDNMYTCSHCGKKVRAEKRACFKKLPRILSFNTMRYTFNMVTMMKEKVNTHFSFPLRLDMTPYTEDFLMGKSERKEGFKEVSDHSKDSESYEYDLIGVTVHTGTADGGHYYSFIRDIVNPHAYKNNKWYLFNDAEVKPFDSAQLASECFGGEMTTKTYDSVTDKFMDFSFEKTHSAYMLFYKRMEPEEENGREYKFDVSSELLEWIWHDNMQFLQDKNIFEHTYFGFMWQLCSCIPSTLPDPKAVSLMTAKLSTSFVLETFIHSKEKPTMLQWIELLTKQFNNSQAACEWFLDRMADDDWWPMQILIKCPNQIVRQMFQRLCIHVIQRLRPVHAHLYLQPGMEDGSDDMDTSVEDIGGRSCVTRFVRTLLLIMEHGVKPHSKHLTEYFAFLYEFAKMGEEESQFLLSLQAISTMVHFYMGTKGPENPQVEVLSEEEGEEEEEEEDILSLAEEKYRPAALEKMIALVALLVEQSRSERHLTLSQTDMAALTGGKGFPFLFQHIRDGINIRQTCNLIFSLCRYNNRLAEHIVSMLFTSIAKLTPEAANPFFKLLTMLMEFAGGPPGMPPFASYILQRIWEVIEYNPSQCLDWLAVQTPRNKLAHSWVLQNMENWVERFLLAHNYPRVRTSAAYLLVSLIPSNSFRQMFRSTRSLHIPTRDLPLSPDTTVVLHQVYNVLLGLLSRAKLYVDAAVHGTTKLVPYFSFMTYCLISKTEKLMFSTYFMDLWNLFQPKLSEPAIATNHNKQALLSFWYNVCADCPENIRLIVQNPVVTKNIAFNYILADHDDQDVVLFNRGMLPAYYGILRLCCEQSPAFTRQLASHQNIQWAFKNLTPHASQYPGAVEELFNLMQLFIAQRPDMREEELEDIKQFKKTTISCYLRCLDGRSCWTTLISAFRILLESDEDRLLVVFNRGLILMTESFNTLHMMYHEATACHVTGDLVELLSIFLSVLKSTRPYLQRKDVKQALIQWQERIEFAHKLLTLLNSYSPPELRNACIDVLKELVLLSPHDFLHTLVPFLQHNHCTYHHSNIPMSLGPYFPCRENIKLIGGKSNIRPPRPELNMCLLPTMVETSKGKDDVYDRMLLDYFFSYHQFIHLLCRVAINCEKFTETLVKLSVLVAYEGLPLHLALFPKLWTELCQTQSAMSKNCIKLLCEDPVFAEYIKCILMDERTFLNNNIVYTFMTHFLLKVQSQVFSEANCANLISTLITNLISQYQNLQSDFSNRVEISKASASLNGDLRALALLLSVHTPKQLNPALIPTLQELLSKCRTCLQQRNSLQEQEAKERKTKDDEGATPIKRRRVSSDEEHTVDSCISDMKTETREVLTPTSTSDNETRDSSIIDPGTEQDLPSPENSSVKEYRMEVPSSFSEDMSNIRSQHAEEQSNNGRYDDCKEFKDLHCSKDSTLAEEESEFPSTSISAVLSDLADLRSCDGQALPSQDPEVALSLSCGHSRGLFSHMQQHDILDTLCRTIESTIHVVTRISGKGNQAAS

O=C(CCl)Nc1cccc(NC(=O)c2ccccc2)c1
inactive: USP34 0.0355 | USP36 -0.11 | USP38 0.15 | USP39 0.0551 | USP4 0.199
